Experimental data as given in ChEMBL document CHEMBL3988442, “University of Dundee, Small-Polar-MMV Screening Library” (2021).
Out of some 48,000 compounds screened, about 13,000 (27%) showed an effect of 50% or more. The list shows a part of the results.

These molecules were tested on Wolbachia pipientis (assay: Anti-Wolbachia Cell-Based Screen). Details: 5 µM.
Assay type: functional
Parameters: scale not given: in the data most compounds retested in dose-response had high values

Row | Compound | Percent Effect
1 | Cc1ccsc1[C@@H]1CCN(C(=O)CCC(=O)N2CCCCCC2)C[C@H]1O | -6.445%
2 | CN(CC(=O)N(C)C1CC1)C1CCN(c2ccc(Cl)cc2)CC1 | -1.318%
3 | CNC(=O)[C@@H]1COC[C@H]2CN(C(=O)c3ccc(OC)cc3)C[C@H]21 | -23.66%
4 | Fc1ccc2[nH]c(CO[C@H]3CN(CC4CC4)C[C@H]3F)nc2c1 | -6.025%
5 | CCCc1nnc(N2CCN(c3ccccc3Cl)CC2)o1 | 94.38%
6 | CN(Cc1ccccc1)CC1CC2(CO1)CN(Cc1cnn(C)c1)C2 (configuration not stated) | -2.148%
7 | N#Cc1cccc(CN2CCn3cc(CNC(=O)C4CCC4)nc3C2)c1 | -7.661%
8 | O=C(Cc1cccc(O)c1)NCCNc1nccc(C(F)(F)F)n1 | -3.193%
9 | CCN(CC)C(=O)C(c1ccccc1)N1CCn2c(C)nnc2C1 (configuration not stated) | -5.766%
10 | COCCN1CCCC2(CCN(c3nccc4ccccc34)C2)C1=O (configuration not stated) | 0.09488%
11 | Cc1cc(C)n(-c2ccc(C(C)NS(N)(=O)=O)cc2)n1 (configuration not stated) | -26.74%
12 | COc1cc2ccn(CCS(C)(=O)=O)c(=O)c2cc1F | 3.704%
13 | O=C(C1CCOCC1)N1CCOC(CC2CCCCC2)C1 (configuration not stated) | 10.22%
14 | O=C(CN1CCCc2cc(F)cc(F)c21)Nc1ccc(Br)cn1 | -2.039%
15 | CC1CN(C(=O)NCc2cnn(-c3ccc(F)cc3F)c2)CCO1 (configuration not stated) | -3.691%
16 | CCC(NS(=O)(=O)c1ccc(C(=O)NC2CC2)cc1)c1cnn(C)c1 (configuration not stated) | 100.7%
17 | O=C(C(C1CC1)C1CC1)N1CCC(n2ccnn2)CC1 | -3.228%
18 | CN1CC2(CCN(CCCOCc3ccccc3)CC2)OC1=O | 106.4%
19 | O=C(CCn1nc(-c2cccs2)oc1=O)Nc1cccc(F)c1 | 101.8%
20 | Cc1noc(C(C)C)c1C(=O)NCCN1CCOCC1 | 72.1%
21 | Cn1cc(-c2ncc3c(c2C(=O)O)CCN(CC2CC2)C3)cn1.O=C(O)C(F)(F)F.O=C(O)C(F)(F)F | 86.35%
22 | CN(C)C[C@H]1C[C@@H]2CN(C(=O)c3ccco3)C[C@@H]2O1 | -6.391%
23 | Cn1cc(C(=O)Nc2ccnc(Oc3ccccc3)c2)ccc1=O | -17.65%
24 | COC(C(=O)NCc1c(C)nc2cc(=O)[nH]n2c1C)c1ccccc1 (configuration not stated) | -2.131%
25 | O=C(c1ccc(NC2CC2)nc1)N1CCCC(n2cccn2)C1 (configuration not stated) | -7.453%
26 | O=S(=O)(Cc1ccccc1Cl)NC(CO)c1ccco1 (configuration not stated) | -8.194%

Row | Compound | Percent Effect
27 | Cc1cnc(CN2CCN(C(C)c3nc(C)no3)CC2)cn1 (configuration not stated) | 31.99%
28 | O=C(NCC1(c2cccc(F)c2)CC1)N1CCC2(CCOC2)C1 (configuration not stated) | -9.611%
29 | O=C(CCn1ccc(=O)[nH]c1=O)N1CCC(Oc2ccccn2)CC1 | 4.456%
30 | CNC(=O)[C@@H](CC(C)C)N1CCC[C@H]1C(=O)N(C)Cc1ccccc1.Cl | 3.832%
31 | O=C(c1cn(-c2cc(N3CCOCC3)ncn2)cn1)N1CCSCC1 | -13.27%
32 | Cc1ccc(-c2nc(C(=O)N3CCCCC3CNS(C)(=O)=O)cs2)cc1 (configuration not stated) | 5.411%
33 | CCOC1CCN(C(=O)NCCc2ccn(-c3ccccc3)n2)CC1 | 152.6%
34 | Cc1ccoc1-c1nnc(CN2CCCC(Cn3cncn3)C2)o1 (configuration not stated) | -5.411%
35 | CCNC(=O)[C@@H]1CCCN1C1(C(=O)NC)CCCCC1.Cl | 1.197%
36 | CCC(CO)N(Cc1ccco1)C(=O)c1ccccc1SC (configuration not stated) | -1.914%
37 | COc1ccccc1Oc1ncccc1CNC(=O)CN1CCCC1=O | -22.72%
38 | O=C(CCc1ccc(OC(F)(F)F)cc1)N1CCCS1(=O)=O | 14.48%
39 | Cc1cccc(NC(=O)c2cccc(OCc3nnnn3C)c2)n1 | 73.29%
40 | O=C(COCCOc1ccccc1)N1CCCC(n2ccnc2)C1 (configuration not stated) | 75.36%
41 | CCOC(=O)[C@]12CCCN(Cc3cccs3)C[C@H]1CN(C(C)C)C2.O=C(O)C(F)(F)F.O=C(O)C(F)(F)F | 108.6%
42 | Cc1ccccc1-n1cc(-c2ccnc(N3CCCC(CN)C3)n2)cn1 (configuration not stated) | 108.9%
43 | COc1cccc2[nH]cc(CCNC(=O)N3CCOCC3C3CC3)c12 (configuration not stated) | -14.93%
44 | O=C(c1cn(-c2ccc(C(F)(F)F)cn2)nn1)N1CCCCCC1 | -5.295%
45 | CCCN(CC1CC1)C(=O)CN1CCCC1c1cnn(C)c1 (configuration not stated) | -10.58%
46 | CCCNC(=O)CNc1cc(C(=O)NCC(F)(F)F)cc(F)c1C | -0.1534%
47 | Cc1nc(NC(=O)C(C)S(C)(=O)=O)sc1Cc1ccccc1F (configuration not stated) | -3.086%
48 | NC(=O)Cn1ccnc1C1CCCN(Cc2ccccc2OC(F)F)C1 (configuration not stated) | -1.119%
49 | O=C(CCc1ccsc1)N(Cc1ccccn1)C1CC1 | 0.03996%
50 | OC1CCN(Cc2c(-c3ccco3)[nH]c3ncccc23)CC1 | 97.96%
51 | CCc1nn(C)c(Cl)c1CN1CCCC2(C1)CN(C)C(=O)O2 (configuration not stated) | 101.8%
52 | O=C1COc2ccc(S(=O)(=O)NC3CC3)c3c2N1CCC3 | -10.68%

Row | Compound | Percent Effect
53 | c1cnn(CC2CCCCN2c2ncnc3sccc23)c1 (configuration not stated) | -1.869%
54 | O=C(NCC(c1ccccc1)N1CCOCC1)Nc1cn[nH]c1 (configuration not stated) | 127.8%
55 | COc1ccc(CN)c(OC(F)F)c1.Cl | -5.611%
56 | C1CC(c2noc(C3CC3)n2)CN(CCOCC2CC2)C1 (configuration not stated) | 14.88%
57 | Cc1cnc(C(=O)N2C[C@H]3CN(Cc4cccs4)C[C@H]3C2)cn1 | 71.69%
58 | O=C1CC2(CCCCN2C(=O)c2ccoc2)CN1Cc1ccccc1 (configuration not stated) | -18.39%
59 | Cc1cc(C)cc(N(C)S(=O)(=O)c2cc(C(=O)O)cs2)c1 | -4.793%
60 | O=C(NCCCN1CCc2ccccc2C1)c1cccnc1O | 6.847%
61 | COCCN1CCN(CC(=O)NC2(C#N)CCCC2)CC1 | 5.801%
62 | O=C(Cc1ccc2c(c1)CCO2)N1CCCC1c1noc(C2CC2)n1 (configuration not stated) | 96.74%
63 | CCOCCOC(C)C(=O)NCc1ccc(N2CCCCC2)cc1 (configuration not stated) | -8.198%
64 | O=C(c1cncc(F)c1)N1CCC(c2ncc[nH]2)CC1 | 103.6%
65 | O=C1COc2ccc(S(=O)(=O)NCc3ccccc3)c3c2N1CCC3 | -7.83%
66 | CCOc1ccc(C(C)NC(=O)N2CCC(C(N)=O)CC2)cc1OC (configuration not stated) | -11.4%
67 | CCS(=O)(=O)Nc1ccc2c(c1)OCC(C)(C)C(=O)N2C | 121.3%
68 | Cc1noc(COCC(=O)Nc2cc(C)c(Br)cn2)n1 | -3.051%
69 | CNc1ncc(C(=O)N2CCC3(CC2)Nc2ccccc2NC3=O)cn1 | -19.06%
70 | Cc1ccccc1OC1CCN(C(=O)CNC(=O)N(C)C)CC1 | 13.16%
71 | Fc1ccc(CN2CCC3(CCN(Cc4nccs4)CC3)C2)cc1.O=C(O)C(F)(F)F.O=C(O)C(F)(F)F | -8.456%
72 | COCC1CN(Cc2cccnc2)Cc2nnn(CC3CC3)c21.O=C(O)C(F)(F)F.O=C(O)C(F)(F)F (configuration not stated) | -2.73%
73 | Cn1ccnc1C(=O)N1CCC(Cn2cc(-c3ccsc3)nn2)CC1 | 0.3036%
74 | CC(=O)N(C)c1nc(Cn2nnnc2C(C)C)cs1 | 102.4%
75 | O=C(c1ccncc1F)N1CCN(CC2CC2)c2ncccc2C1 | 10.49%
76 | CN(C)C(=O)Cc1ccc(NC(=O)NC2CCCC2)cc1 | 20.91%
77 | Cc1ccc(NS(=O)(=O)c2cnn(Cc3ccccc3)c2)c(C(=O)O)c1 | 100.3%
78 | c1ccc(-c2nccc(CNCC3CCCN3c3cccnn3)n2)cc1 (configuration not stated) | 1.65%

Row | Compound | Percent Effect
79 | CCOc1ccccc1N(C)C(=O)c1cscn1 | 11.28%
80 | C/C=C(\C)CN1C[C@H](c2cccc(OC)c2)[C@@H](N)C1 | 1.044%
81 | Cc1cc(C(=O)N2CCCCC2C)ccc1NC(=O)N1CCOCC1 (configuration not stated) | 99.93%
82 | CCCc1cncnc1N1CCC(NCCc2ccc(O)cc2)CC1 | 1.389%
83 | Cn1cc(S(=O)(=O)Nc2ccc3[nH]c(C4CCC4)nc3c2)cn1 | -3.023%
84 | CN(C)C(CNC(=O)c1cccc(-n2cnnn2)c1)c1ccccc1Cl (configuration not stated) | -8.623%
85 | CCOC(=O)CNC(=O)N1CCC(OC)c2ccccc2N(C)C(=O)C1 (configuration not stated) | 109.7%
86 | O=C1CC(c2ccco2)c2sc(C(=O)O)c(-c3ccccc3)c2N1 (configuration not stated) | 3.632%
87 | O=C(c1coc2ccccc12)N1CCS(=O)(=O)CC1 | 0.973%
88 | CC(C)(C)c1nnc(CN2CCCC2c2noc(C3CC3)n2)o1 (configuration not stated) | 9.354%
89 | Cc1cccc(OCCNC(=O)C(C)S(=O)(=O)C2CCCC2)c1 (configuration not stated) | -6.282%
90 | CCOc1ccc2nc(CN3CCC(CNC(C)=O)C3)ccc2c1 (configuration not stated) | 0.9569%
91 | COC1CCCN(C(=O)NCC(F)F)C1 (configuration not stated) | -0.267%
92 | Cc1ccc(Cl)cc1N1CCC(CNC(=O)CC(F)(F)F)C1 (configuration not stated) | -9.569%
93 | NC[C@H]1CC[C@H](C(NC(=O)c2cccc(F)c2)c2ccccn2)CC1 (some centres not stated) | 1.736%
94 | CCOC(=O)N1CCC(Oc2ccc(C(F)(F)F)cn2)CC1 | 91.75%
95 | c1cnn(CC2CCCN2c2ncnc3ccsc23)c1 (configuration not stated) | 77.53%
96 | O=C(CCc1ccncc1)N1CCc2c(ncnc2N2CCOCC2)C1 | -13.92%
97 | CCCc1nnc(NC2CCN(C3CCSCC3)CC2)o1 | -8.087%
98 | Cc1cc(C)c2nc(C)cc(C(=O)NCc3csc(N(C)C)n3)c2c1 | -46.67%
99 | O=C(Nc1nccs1)C1CCN(Cc2cccc3c2OCCO3)CC1 | 83.61%
100 | CN(Cc1ccc(Cl)s1)C(=O)CN1CC(n2cccn2)C1 | -39.44%
101 | Cc1cccnc1NC(=O)C1CCN(C(=O)C(C)C)CC1 | -2.993%
102 | CC(C)C(C)NC(=O)c1cccn1Cc1cccnc1 (configuration not stated) | -0.09991%
